# Measured values taken from PubChem BioAssay (Tox21).
# Values joined by “and” are separate entries in the source; they are usually repeats but may differ in a detail not shown here. Equal entries are not always repeated. Inconclusive results are not listed. A call without a number means that no potency is given here. More than one record can exist for a structure, and the calls need not agree. Active and inactive are the calls of the source. Unless noted, calls come from the whole dose curve; as a rule, active = well fitted curve in the direction sought with a large enough effect in the repeat runs; inconclusive = weak or mixed curves; inactive = no such curve, though single readings can be large; an effect the other way counts as inactive or inconclusive.
# Experiments:
# [1] = qHTS assay to identify small molecule agonists of the hypoxia (HIF-1) signaling pathway - cell viability counter screen (AID 1224844; calls by dose curve; note: nearly all actives have a fitted effect of over 50% in size)
# Summary of the method: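 HRE-bla ME-180; 0.5% dFBS; cpd 17 h, 37C, 5% CO2; CellTiter-Glo lum., 30 min RT, post-FRET read, same wells.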
# [2] = qHTS assay to identify small molecule agonists of H2AX (AID 1224845; active = well fitted activation curve with a large enough effect in the signal ratio in the repeat runs, not every such curve was filed as active; the % refers to the signal ratio)
# Summary of the method: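 Phospho-H2AX Ser139 measured by HTRF (ex 320 nm; em 665 and 620 nm) after 24 hr antibody incubation. Compounds, 15 concentrations, 0.76% DMSO, were applied to CHO-K1 cells for 3hr at 37C before lysis.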
# [3] = qHTS assay to identify small molecule agonists of the hypoxia (HIF-1) signaling pathway (AID 1224846; active = well fitted activation curve with a large enough effect in the signal ratio in the repeat runs, not every such curve was filed as active; the % refers to the signal ratio)
# Summary of the method: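 Reporter induction in HRE-bla ME-180 cells is taken as agonism: cells sit 5 hrs after plating, receive compounds or DMSO only, incubate 17 hrs at 37C under 5% CO2, and are loaded with CCF4-AM for beta-lactamase FRET measurement.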
# [4] = qHTS assay to identify small molecule agonists of H2AX - cell viability counter screen (AID 1224847; calls by dose curve; note: top concentration of the series differs between compounds; nearly all actives have a fitted effect of over 30% in size)
# Summary of the method: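 Compounds tested at 15 concentrations were incubated 3 hr at 37C with wild-type CHO-K1 cells; cellular ATP-based luminescence (CellTiter-Glo) indicated viability.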
# [5] = qHTS assay to identify small molecule agonists of the estrogen related receptor (ERR) signaling pathway from Tox21 library (AID 1224849; calls by dose curve; note: nearly all actives have a fitted effect of over 15% in size); details: ERR reporter cell line, ONE-Glo luciferase, 18 h
# Summary of the method: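 Tox21 compounds tested for ERR agonism in an NTP reporter cell line: 18 h treatment at 37 C, then ONE-Glo luminescence.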
# [6] = qHTS RealTime-Glo MT Cell Viability Assay in HepG2 cells - 24 hour (AID 1224867); note: nearly all actives have a fitted effect of over 50% in size
# Summary of the method: (§1)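 HepG2 cells (600/well) were dispensed with RealTime-Glo reagents, incubated 5 h at 37 °C, then treated with compounds in DMSO for up to 40 h. Nonlytic NanoLuc luminescence reflecting viable cells was read at each stated time point.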
# [7] = A CellTox Green Cytotoxicity Assay to monitor cytotoxicity in HEK293 cells - 0 hour (AID 1224869); note: nearly all actives have a fitted effect of over 50% in size; note: potency is the fitted concentration of half-maximal effect
# Summary of the method: (§2)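 Tox21 screen in HEK293: membrane-impermeant cyanine dye fluoresces on binding dead-cell DNA; compound pinned 5 h post-seeding, plates held at 37 C, signal read repeatedly through 40 h.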
# [8] = qHTS RealTime-Glo MT Cell Viability Assay in HepG2 cells - 40 hour (AID 1224870); note: nearly all actives have a fitted effect of over 50% in size
# Summary of the method: (§3)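 Real-time viability: cells seeded at 600 per well together with NanoLuc and cell-permeant prosubstrate, compounds added after 5 h incubation. Luminescence tracked at 0, 8, 16, 24, 32 and 40 h of exposure.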
# [9] = qHTS RealTime-Glo MT Cell Viability Assay in HepG2 cells - 8 hour (AID 1224873); note: nearly all actives have a fitted effect of over 55% in size
# Summary of the method: as §3
# [10] = A CellTox Green Cytotoxicity Assay to monitor cytotoxicity in HEK293 cells - 24 hour (AID 1224875); note: nearly all actives have a fitted effect of over 45% in size
# Summary of the method: as §2
# [11] = qHTS RealTime-Glo MT Cell Viability Assay in HepG2 cells - 32 hour (AID 1224877); note: nearly all actives have a fitted effect of over 55% in size
# Summary of the method: as §1
# [12] = A CellTox Green Cytotoxicity Assay to monitor cytotoxicity in HepG2 cells - 24 hour (AID 1224878); note: nearly all actives have a fitted effect of over 45% in size; note: potency is the fitted concentration of half-maximal effect
# Summary of the method: (§4)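 Measurements at 0, 8, 16, 24, 32 and 40 h of treatment captured CellTox Green fluorescence in HepG2 cells that had been co-plated with reagent and preincubated 5 h at 37 C/5% CO2.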
# [13] = A CellTox Green Cytotoxicity Assay to monitor cytotoxicity in HepG2 cells - 40 hour (AID 1224879); note: nearly all actives have a fitted effect of over 40% in size; note: potency is the fitted concentration of half-maximal effect
# Summary of the method: as §4
# [14] = qHTS assay to identify small molecule antagonists of the estrogen related receptor (ERR) signaling pathway from Tox21 library (AID 1224848); note: nearly all actives have a fitted effect of over 50% in size
# Summary of the method: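 Luciferase luminescence (ONE-Glo, 30 min room temperature) was the read-out. Cells of the NTP-supplied ERR line, 2,000 per well, were given 6 h at 37 C before compound addition in DMSO and 18 h exposure at 37 C.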
# [15] = qHTS RealTime-Glo MT Cell Viability Assay in HEK293 cells - 32 hour (AID 1224868); note: nearly all actives have a fitted effect of over 50% in size; note: potency is the fitted concentration of half-maximal effect
# Summary of the method: (§5)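 HEK293 cells seeded with NanoLuc/prosubstrate reagent, rested 5 h at 37 C, then dosed and kept at 37 C up to 40 h. Nonlytic real-time luminescence from viable cells read at 0, 8, 16, 24, 32 and 40 h.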
# [16] = A CellTox Green Cytotoxicity Assay to monitor cytotoxicity in HEK293 cells - 40 hour (AID 1224871); note: nearly all actives have a fitted effect of over 45% in size; note: potency is the fitted concentration of half-maximal effect
# Summary of the method: as §2
# [17] = qHTS RealTime-Glo MT Cell Viability Assay in HEK293 cells - 16 hour (AID 1224872); note: nearly all actives have a fitted effect of over 50% in size; note: potency is the fitted concentration of half-maximal effect
# Summary of the method: as §5
# [18] = qHTS RealTime-Glo MT Cell Viability Assay in HEK293 cells - 40 hour (AID 1224874); details: RealTime-Glo luminescence; max response: stronger effect = lower value; note: nearly all actives have a fitted effect of over 50% in size; note: potency is the fitted concentration of half-maximal effect
# Summary of the method: (§6)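 HEK293 + NanoLuc + prosubstrate, 600 cells/well; 5 h, 37 C/5% CO2; compound 23 nL in DMSO by pintool; 37 C; luminescence read at 0, 8, 16, 24, 32 and 40 h time points.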
# [19] = A CellTox Green Cytotoxicity Assay to monitor cytotoxicity in HepG2 cells - 16 hour (AID 1224876); note: nearly all actives have a fitted effect of over 45% in size; note: potency is the fitted concentration of half-maximal effect
# Summary of the method: as §4
# [20] = qHTS RealTime-Glo MT Cell Viability Assay in HEK293 cells - 0 hour (AID 1224880)
# Summary of the method: as §6
smiles,measurement,setting,value
O=C1c2cccc(O)c2C(=O)c2c(O)cccc21,Potency,[1],inactive
same,outcome,[2],inactive
same,Potency,[3],inactive
same,Potency,[4],inactive
same,"activity change, positive = activation",[5]; at 42.5 µM (top of the series),-19.1% (inactive)
same,"activity change, positive = activation",[5]; at 92.4 µM (top of the series),-20.9% (inactive)
same,Potency,[6],inactive
same,Potency,[7],inactive
same,Potency,[8],inactive
same,Potency,[9],inactive
same,Potency,[10],inactive
same,Potency,[11],inactive
same,Potency,[12],inactive
same,Potency,[13],inactive
CC(C)OB(OC(C)C)OC(C)C,Potency,[1],inactive
same,outcome,[2],inactive
same,Potency,[3],inactive
same,Potency,[4],inactive
same,Potency,[14],inactive
same,"activity change, positive = activation",[5]; at 92.4 µM (top of the series),-0.608% (inactive) and 0.13% (inactive)
same,Potency,[6],inactive
same,Potency,[15],inactive
same,Potency,[7],inactive
same,Potency,[8],inactive
same,Potency,[16],inactive
same,Potency,[17],inactive
same,Potency,[9],inactive
same,max response,[18],-5.59% (inactive) and -12.5% (inactive)
same,Potency,[10],inactive
same,Potency,[19],inactive
same,Potency,[11],inactive
same,Potency,[12],inactive
same,Potency,[13],inactive
same,Potency,[20],inactive
C=C(C)C(=O)OCCOC(=O)C(=C)C,Potency,[1],inactive
same,outcome,[2],inactive
same,Potency,[3],inactive
same,Potency,[4],inactive
same,Potency,[14],inactive
same,"activity change, positive = activation",[5]; at 92.4 µM (top of the series),-0.0914% (inactive) and 4.51% (inactive)
same,Potency,[6],inactive
same,Potency,[15],inactive
same,Potency,[7],inactive
same,Potency,[8],inactive
same,Potency,[17],inactive
same,Potency,[9],inactive
same,max response,[18],7.24% (inactive) and -0.024% (inactive)
same,Potency,[10],inactive
same,Potency,[11],inactive
same,Potency,[12],inactive
same,Potency,[13],inactive
same,Potency,[20],inactive
COC(C)COC(C)COC(C)CO (stereo unspecified),Potency,[1],inactive
same,outcome,[2],inactive
same,Potency,[3],inactive
same,Potency,[4],inactive
same,Potency,[14],inactive
same,"activity change, positive = activation",[5]; at 92.4 µM (top of the series),-7.02% (inactive) and 0.149% (inactive)
same,Potency,[6],inactive
same,Potency,[15],inactive
same,Potency,[7],inactive
same,Potency,[8],inactive
same,Potency,[17],inactive
same,Potency,[9],inactive
same,max response,[18],0.372% (inactive) and 18.3% (inactive)
same,Potency,[10],inactive
same,Potency,[19],inactive
same,Potency,[11],inactive
same,Potency,[12],inactive
same,Potency,[13],inactive
same,Potency,[20],inactive
COc1c(Cl)c(Cl)c(Cl)c(Cl)c1Cl,Potency,[1],inactive
same,outcome,[2],inactive
same,Potency,[3],inactive
same,Potency,[4],inactive
same,Potency,[14],inactive
same,"activity change, positive = activation",[5]; at 92.4 µM (top of the series),0.259% (inactive) and 0.227% (inactive)
same,Potency,[6],inactive
same,Potency,[15],inactive
same,Potency,[7],inactive
same,Potency,[8],inactive
same,Potency,[16],inactive
same,Potency,[17],inactive
same,Potency,[9],inactive
same,max response,[18],-6.1% (inactive) and 5.51% (inactive)
same,Potency,[10],inactive
same,Potency,[19],inactive
same,Potency,[11],inactive
same,Potency,[12],inactive
same,Potency,[13],inactive
same,Potency,[20],inactive
COC(=O)Nc1nc2ccc(S(=O)c3ccccc3)cc2[nH]1 (stereo unspecified),Potency,[1],inactive
same,outcome,[2],inactive
same,Potency,[3],inactive
same,Potency,[4],inactive
same,Potency,[14],inactive
same,"activity change, positive = activation",[5]; at 42.5 µM (top of the series),3.15% (active)
same,"activity change, positive = activation",[5]; at 92.4 µM (top of the series),-9.11% (inactive)
same,Potency,[6],inactive
same,Potency,[15],9.76 µM (active) and 952 nM (active)
same,Potency,[7],inactive
same,Potency,[8],inactive
same,Potency,[16],inactive
same,Potency,[17],1.34 µM (active)
same,Potency,[9],inactive
same,Potency,[18],0.756 µM (active)
same,Potency,[10],inactive
same,Potency,[11],inactive
same,Potency,[12],inactive and 10.7 µM (active)
same,Potency,[13],0.848 µM (active)
same,Potency,[20],inactive
CC1=CC2C3CC(C=C3C)C2C1 (stereo unspecified),Potency,[1],inactive
same,outcome,[2],inactive
same,Potency,[3],inactive
same,Potency,[4],inactive
same,Potency,[14],inactive
same,"activity change, positive = activation",[5]; at 92.4 µM (top of the series),0.676% (inactive) and -14.6% (inactive)
same,Potency,[6],inactive
same,Potency,[15],inactive
same,Potency,[7],inactive and 38.9 µM (active)
same,Potency,[8],inactive
same,Potency,[16],inactive and 38.9 µM (active)
same,Potency,[17],inactive
same,Potency,[9],inactive
same,max response,[18],6.31% (inactive) and 1.24% (inactive)
same,Potency,[19],inactive and 24.5 µM (active)
same,Potency,[11],inactive
same,Potency,[12],inactive and 27.5 µM (active)
same,Potency,[13],inactive and 38.9 µM (active)
CCCC(=O)O,Potency,[1],inactive
same,outcome,[2],inactive
same,Potency,[3],inactive
same,Potency,[4],inactive
same,Potency,[14],inactive
same,"activity change, positive = activation",[5]; at 92.4 µM (top of the series),4.22% (inactive) and -0.802% (inactive)
same,Potency,[6],inactive
same,Potency,[15],inactive
same,Potency,[7],inactive
same,Potency,[8],inactive
same,Potency,[17],inactive
same,Potency,[9],inactive
same,max response,[18],23.6% (inactive) and 12.6% (inactive)
same,Potency,[10],inactive
same,Potency,[19],inactive
same,Potency,[11],inactive
same,Potency,[12],inactive
same,Potency,[13],inactive
CCCCCCCCCCCO,Potency,[1],inactive
same,outcome,[2],inactive
same,Potency,[3],inactive
same,Potency,[4],inactive
same,Potency,[14],inactive
same,"activity change, positive = activation",[5]; at 92.4 µM (top of the series),-4.02% (inactive) and 0.762% (inactive)
same,Potency,[6],inactive
same,Potency,[15],inactive
same,Potency,[7],inactive
same,Potency,[8],inactive
same,Potency,[16],inactive
same,Potency,[17],inactive
same,Potency,[9],inactive
same,max response,[18],-2.32% (inactive) and 0.908% (inactive)
same,Potency,[10],inactive
same,Potency,[11],inactive
same,Potency,[12],inactive
same,Potency,[13],inactive
same,Potency,[20],inactive
COc1ccc(C(=O)CC(=O)c2ccc(C(C)(C)C)cc2)cc1,Potency,[1],inactive
same,outcome,[2],inactive
same,Potency,[3],inactive
same,Potency,[4],inactive
same,Potency,[6],inactive
same,Potency,[15],29.6 µM (active) and inactive
same,Potency,[7],inactive
same,Potency,[8],inactive
same,Potency,[16],inactive
same,Potency,[17],29.6 µM (active) and inactive
same,Potency,[9],inactive
same,Potency,[18],29.6 µM (active)
same,max response,[18],-14% (inactive)
same,Potency,[10],inactive
same,Potency,[19],inactive and 67.4 nM (active)
same,Potency,[11],inactive
same,Potency,[12],inactive and 75.6 nM (active)
same,Potency,[13],inactive and 67.4 nM (active)
same,Potency,[20],inactive
COC(=O)CCC(=O)OC,Potency,[1],inactive
same,outcome,[2],inactive
same,Potency,[3],inactive
same,Potency,[4],inactive
same,Potency,[14],inactive
same,"activity change, positive = activation",[5]; at 92.4 µM (top of the series),8.82% (inactive) and 7.51% (inactive)
same,Potency,[6],inactive
same,Potency,[15],inactive
same,Potency,[7],inactive
same,Potency,[8],inactive
same,Potency,[16],inactive
same,Potency,[17],inactive
same,Potency,[9],inactive
same,max response,[18],-3.79% (inactive) and 17.6% (inactive)
same,Potency,[10],inactive
same,Potency,[19],inactive
same,Potency,[11],inactive
same,Potency,[12],inactive
same,Potency,[13],inactive
Cc1cccc([N+](=O)[O-])c1C,Potency,[1],inactive
same,outcome,[2],inactive
same,Potency,[3],inactive
same,Potency,[4],inactive
same,Potency,[6],inactive
same,Potency,[15],inactive
same,Potency,[7],inactive
same,Potency,[8],inactive
same,Potency,[16],inactive
same,Potency,[17],inactive
same,Potency,[9],inactive
same,max response,[18],2.52% (inactive) and -15.5% (inactive)
same,Potency,[10],inactive
same,Potency,[19],inactive
same,Potency,[11],inactive
same,Potency,[12],inactive
same,Potency,[13],inactive
